“And” between values parts separate entries of the source, which are not always exact repeats. Equal entries are not always repeated. The source made the active and inactive calls. Unless noted, calls come from the whole dose curve; as a rule, active = well fitted curve in the direction sought with a large enough effect in the repeat runs; inconclusive = weak or mixed curves; inactive = no such curve, though single readings can be large; an effect the other way counts as inactive or inconclusive.
Experiments:
[1] = qHTS assay to identify small molecule antagonists of the glucocorticoid receptor (GR) signaling pathway - cell viability counter screen (AID 720693); note: nearly all actives have a fitted effect of over 55% in size
[2] = qHTS assay for identifying genotoxic compounds that show differential cytotoxicity against isogenic chicken DT40 cell lines with known DNA damage response pathways - wild type cell line (AID 743012); note: nearly all actives have a fitted effect of over 60% in size; note: potency is the fitted concentration of half-maximal effect
Method in brief: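 Cells (DT40 wild type, 300/well) are treated with DMSO-dissolved compounds after a ~0.5 h pre-incubation and kept 40 h at 37 C/5% CO2. Viability is then measured by CellTiter-Glo luminescence following 30 min at room temperature.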

[3] = qHTS assay for identifying genotoxic compounds that show differential cytotoxicity against isogenic chicken DT40 cell lines with known DNA damage response pathways - Rev3 mutant cell line (AID 743014); note: nearly all actives have a fitted effect of over 55% in size; note: potency is the fitted concentration of half-maximal effect
[4] = qHTS assay for identifying genotoxic compounds that show differential cytotoxicity against isogenic chicken DT40 cell lines with known DNA damage response pathways - Rad54/Ku70 mutant cell line (AID 743015); note: nearly all actives have a fitted effect of over 60% in size; note: potency is the fitted concentration of half-maximal effect
[5] = qHTS assay to identify small molecule antagonists of the androgen receptor (AR) signaling pathway - cell viability counter screen (AID 743033; note: nearly all actives have a fitted effect of over 45% in size)
[6] = qHTS assay to identify small molecule antagonists of the androgen receptor (AR) signaling pathway using the MDA cell line - cell viability counter screen (AID 743041; note: nearly all actives have a fitted effect of over 45% in size; note: potency is the fitted concentration of half-maximal effect)
Method in brief: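 R1881-driven MDA-kb2 AR-luc cells, 3,000/well, were dosed with library compounds for 16 h; cell health came from CellTiter-Fluor fluorescence in the reporter wells.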

[7] = qHTS assay to identify small molecule antagonists of the thyroid receptor (TR) signaling pathway - cell viability counter screen (AID 743064); note: nearly all actives have a fitted effect of over 50% in size; note: potency is the fitted concentration of half-maximal effect
Method in brief: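 CellTiter-Fluor readout, 30 min at 37 °C/5% CO2, following 23.5 h incubation of GH3.TRE-Luc cells with test compound and 1 nM T3 (final).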

[8] = qHTS assay to identify small molecule antagonists of the thyroid receptor (TR) signaling pathway (AID 743065); note: nearly all actives have a fitted effect of over 55% in size; note: potency is the fitted concentration of half-maximal effect
Method in brief: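 Antagonism measured as loss of luciferase signal in GH3 cells stably carrying a TRE-luciferase reporter, co-treated with compound and T3 (1 nM final) for 23.5 h at 37 C. Viability was read in the same well by CellTiter-Fluor.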

[9] = system: thyroid hormone receptor (rat, GH3 cells); assay: qHTS assay to identify small molecule agonists of the thyroid receptor (TR) signaling pathway (AID 743066; calls by dose curve; note: potency is the fitted concentration of half-maximal effect)
[10] = target: Estrogen receptor (Homo sapiens) (UniProt P03372); assay: qHTS assay to identify small molecule antagonists of the estrogen receptor alpha (ER-alpha) signaling pathway (AID 743069; active = well fitted curve in the direction sought with a large enough effect in the signal ratio in the repeat runs, not every such curve was filed as active; inconclusive = weak or mixed curves, or effect the other way; inactive = no such curve, though single readings can be large or run the other way; the % refers to the signal ratio; note: potency is the fitted concentration of half-maximal effect)
Method in brief: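 Compound effects are measured against 17beta-estradiol stimulation in HEK293 cells with a UAS-controlled beta-lactamase reporter for ER-alpha. Exposure lasts 18 hr at 37C; LiveBLAzer B/G FRET substrate follows for 2 hr at room temperature.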

[11] = qHTS assay to identify small molecule antagonists of the estrogen receptor alpha (ER-alpha) signaling pathway - cell viability counter screen (AID 743074; calls by dose curve;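 note: HEK293 cells carrying ER-alpha-UAS-bla reporter stimulated with 17beta-estradiol; nearly all actives have a fitted effect of over 45% in size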)
[12] = target: Estrogen receptor (Homo sapiens) (UniProt P03372); assay: qHTS assay to identify small molecule agonists of the estrogen receptor alpha (ER-alpha) signaling pathway (AID 743075; calls by dose curve)
[13] = target: Estrogen receptor (Homo sapiens) (UniProt P03372); assay: qHTS assay to identify small molecule agonists of the estrogen receptor alpha (ER-alpha) signaling pathway using the BG1 cell line (AID 743079); note: nearly all actives have a fitted effect of over 20% in size; note: potency is the fitted concentration of half-maximal effect
[14] = qHTS assay to identify small molecule antagonists of the estrogen receptor alpha (ER-alpha) signaling pathway using the BG1 cell line (AID 743080; calls by dose curve;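 note: BG1 cells stimulated with 17beta-estradiol alongside compound; series mostly up to about 70 µM; nearly all actives have a fitted effect of over 25% in size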)
Method in brief: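 Readout is ONE-Glo luminescence, taken 30 min at room temperature after reagent addition, preceded by a CellTiter-Fluor viability read; BG1-Luc-4E2 cells had received compound and 17beta-estradiol for 21.5 h at 37 C.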

[15] = qHTS assay to identify small molecule antagonists of the estrogen receptor alpha (ER-alpha) signaling pathway using the BG1 cell line - cell viability counter screen (AID 743081);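 note: compound given together with 17beta-estradiol as the ER stimulus; series mostly up to about 70 µM; nearly all actives have a fitted effect of over 45% in size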
Aromatase (Homo sapiens) = Aromatase (Homo sapiens) (UniProt P11511); assay: qHTS assay to identify aromatase inhibitors (AID 743083); note: nearly all actives have a fitted effect of over 55% in size; note: potency is the fitted concentration of half-maximal effect
[16] = target: Androgen receptor (Homo sapiens) (UniProt P10275); assay: qHTS assay to identify small molecule antagonists of the androgen receptor (AR) signaling pathway (AID 743035; active = well fitted inhibition curve with a large enough effect in the signal ratio in the repeat runs, not every such curve was filed as active; inconclusive = weak or mixed curves, or effect the other way; inactive = no such curve, though single readings can be large or run the other way; the % refers to the signal ratio)
Method in brief: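 Antagonism is scored as loss of R1881-driven beta-lactamase reporter expression in HEK293 cells carrying the reporter under a UAS element, after 16 h co-treatment at 37C and a 2 h room-temperature FRET substrate read.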

[17] = target: Androgen receptor (Homo sapiens) (UniProt P10275); assay: qHTS assay to identify small molecule agonists of the androgen receptor (AR) signaling pathway (AID 743036; active = well fitted activation curve with a large enough effect in the signal ratio in the repeat runs, with a control signal flat, not every such curve was filed as active; inconclusive = weak or mixed curves, or effect the other way; inactive = no such curve, though single readings can be large or run the other way; the % refers to the signal ratio)
Method in brief: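 Following a 4 h settling period, AR-UAS-bla HEK293 cells were dosed with compounds for 16 h at 37C. A 2 h room-temperature incubation with LiveBLAzer B/G FRET substrate preceded the fluorescence measurement.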

[18] = target: Androgen receptor (Homo sapiens) (UniProt P10275); assay: qHTS assay to identify small molecule agonists of the androgen receptor (AR) signaling pathway using the MDA cell line (AID 743040; note: nearly all actives have a fitted effect of over 20% in size; note: potency is the fitted concentration of half-maximal effect)
Method in brief: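 After a 5 h incubation at 37C and 0% CO2, MDA-kb2 reporter cells were dosed with compounds in DMSO and kept 16 h under the same conditions. Luciferase activity was then read as luminescence with ONE-Glo.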

[19] = target: Androgen receptor (Homo sapiens) (UniProt P10275); assay: qHTS assay to identify small molecule antagonists of the androgen receptor (AR) signaling pathway using the MDA cell line (AID 743042; note: nearly all actives have a fitted effect of over 55% in size)
Method in brief: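 Antagonist mode: compounds plus R1881 agonist added to MDA-kb2 AR-luc cells, incubated 16 h at 37C. Luciferase reporter luminescence quantified, with multiplexed CellTiter-Fluor readout for cell viability.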

Measured: Potency

Estrogen receptor (Homo sapiens), sequence (P03372 whole entry, looked up): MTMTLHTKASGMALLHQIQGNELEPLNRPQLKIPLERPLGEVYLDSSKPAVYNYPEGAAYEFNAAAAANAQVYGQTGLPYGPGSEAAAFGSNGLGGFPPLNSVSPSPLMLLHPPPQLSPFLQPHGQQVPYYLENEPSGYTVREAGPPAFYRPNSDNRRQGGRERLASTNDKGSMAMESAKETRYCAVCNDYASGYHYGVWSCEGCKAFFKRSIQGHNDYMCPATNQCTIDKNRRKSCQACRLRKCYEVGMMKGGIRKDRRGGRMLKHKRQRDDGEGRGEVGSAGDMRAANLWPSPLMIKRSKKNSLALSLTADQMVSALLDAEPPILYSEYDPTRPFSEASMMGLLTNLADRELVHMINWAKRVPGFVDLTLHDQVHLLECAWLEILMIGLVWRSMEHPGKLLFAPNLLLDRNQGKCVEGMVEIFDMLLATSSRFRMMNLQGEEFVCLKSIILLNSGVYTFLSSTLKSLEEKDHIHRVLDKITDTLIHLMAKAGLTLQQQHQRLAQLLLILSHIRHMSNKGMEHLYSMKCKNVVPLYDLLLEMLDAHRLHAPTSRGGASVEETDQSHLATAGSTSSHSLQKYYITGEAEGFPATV
Aromatase (Homo sapiens), sequence (P11511 whole entry, looked up): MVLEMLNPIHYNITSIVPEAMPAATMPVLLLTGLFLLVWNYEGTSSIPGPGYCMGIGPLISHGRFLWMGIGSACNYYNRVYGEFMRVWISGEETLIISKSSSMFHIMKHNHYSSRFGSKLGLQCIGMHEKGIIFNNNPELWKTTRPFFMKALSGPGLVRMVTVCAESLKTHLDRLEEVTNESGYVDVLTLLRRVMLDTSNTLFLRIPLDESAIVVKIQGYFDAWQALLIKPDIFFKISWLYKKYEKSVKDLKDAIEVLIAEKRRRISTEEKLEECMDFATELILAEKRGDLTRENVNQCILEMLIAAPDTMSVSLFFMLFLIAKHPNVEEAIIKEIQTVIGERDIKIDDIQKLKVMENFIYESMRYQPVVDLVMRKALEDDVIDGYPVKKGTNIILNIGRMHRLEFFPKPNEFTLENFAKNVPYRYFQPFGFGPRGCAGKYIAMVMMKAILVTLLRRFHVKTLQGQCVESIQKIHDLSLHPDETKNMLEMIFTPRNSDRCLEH
Androgen receptor (Homo sapiens), sequence (P10275 whole entry, looked up): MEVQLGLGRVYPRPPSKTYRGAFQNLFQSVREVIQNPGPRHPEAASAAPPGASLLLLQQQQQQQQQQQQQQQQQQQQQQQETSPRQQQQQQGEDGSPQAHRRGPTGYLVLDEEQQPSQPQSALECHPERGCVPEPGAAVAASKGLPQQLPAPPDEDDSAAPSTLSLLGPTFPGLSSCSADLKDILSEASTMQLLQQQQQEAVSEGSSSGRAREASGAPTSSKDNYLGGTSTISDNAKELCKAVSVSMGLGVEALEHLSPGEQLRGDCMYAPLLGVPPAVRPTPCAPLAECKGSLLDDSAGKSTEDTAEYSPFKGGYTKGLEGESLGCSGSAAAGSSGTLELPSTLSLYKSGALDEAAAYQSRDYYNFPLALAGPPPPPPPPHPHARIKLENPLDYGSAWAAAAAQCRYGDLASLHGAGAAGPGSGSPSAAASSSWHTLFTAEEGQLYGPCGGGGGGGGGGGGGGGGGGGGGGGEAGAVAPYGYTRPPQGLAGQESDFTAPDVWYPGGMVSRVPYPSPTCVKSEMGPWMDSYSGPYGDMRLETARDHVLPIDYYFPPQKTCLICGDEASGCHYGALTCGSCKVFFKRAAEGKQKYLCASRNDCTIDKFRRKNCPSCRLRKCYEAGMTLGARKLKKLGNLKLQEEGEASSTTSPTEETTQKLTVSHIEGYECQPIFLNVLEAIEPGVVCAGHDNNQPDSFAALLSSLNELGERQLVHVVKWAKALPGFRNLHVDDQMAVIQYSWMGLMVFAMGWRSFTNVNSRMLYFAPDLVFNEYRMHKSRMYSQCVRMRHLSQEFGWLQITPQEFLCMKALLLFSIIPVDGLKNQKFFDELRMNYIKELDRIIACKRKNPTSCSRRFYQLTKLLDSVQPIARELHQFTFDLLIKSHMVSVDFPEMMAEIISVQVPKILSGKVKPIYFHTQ

CCCCCCCCCCCCCCCCCC(=O)OCCCCCCCCCCCCCC(C)C
active: [13] 56.4 µM
not listed: [16] | [17] | [18] | [19]
inactive: all other assays above

CCC(C(=O)NC(N)=O)c1ccccc1 (stereo not drawn)
not listed: [16] | [17] | [18] | [19]
inactive: all other assays above

NC(N)=NS(=O)(=O)c1ccc(N)cc1
inactive: all assays above

CCOC(=O)[C@H](CCc1ccccc1)N[C@@H](C)C(=O)N1CCC[C@H]1C(=O)O
inactive: [1] | [2] | [3] | [4] | [5] | [6] | [8] | [9] | [11] | [15] | Aromatase (Homo sapiens)

c1ccc(SCCSc2ccccc2)cc1
not listed: [4] | [7] | [10] | [11] | [12] | [13] | [14]
inactive: all other assays above

CC(C)c1ccc2oc3nc(N)c(C(=O)O)cc3c(=O)c2c1
active: [18] 11.9 µM
not listed: [4] | [8] | [10] | [12] | [13] | [14] | [17]
inactive: all other assays above

CCCCCCC(CCCCCCCCCCC(=O)OCC(COC(C)=O)OC(C)=O)OC(C)=O (stereo not drawn)
not listed: [7] | [16] | [17] | [18] | [19]
inactive: all other assays above

CC(C)(C)CC(C)(C)N
not listed: [4] | [16] | [17] | [18] | [19]
inactive: all other assays above

COC(=O)C1=C(C)NC(C)=C(C(=O)OCC(C)=O)C1c1ccccc1[N+](=O)[O-] (stereo not drawn)
inactive: [1] | [11] | [12] | [13]
active: [2] 5.96 µM | [3] 11.9 µM | [4] 10.6 µM | [7] 8.41 µM | [8] 7.5 µM | Aromatase (Homo sapiens) 26.6 µM

CSc1ccc(C=O)cc1
inactive: [1] | [2] | [3] | [4] | [5] | [6] | [8] | [9] | [11] | [15] | Aromatase (Homo sapiens)

C=C[Si](OC)(OC)OC
not listed: [7] | [14] | [16] | [17] | [18] | [19]
inactive: all other assays above

CCCCNc1ccccc1
not listed: [4] | [17]
inactive: all other assays above

OC1OC[C@@H](O)[C@H](O)[C@H]1O (stereo partly drawn)
inactive: [1] | [2] | [3] | [4] | [5] | [6] | [8] | [9] | [15] | Aromatase (Homo sapiens)

CN1[C@@H]2CC[C@H]1CC(NC(=O)n1c(=O)[nH]c3ccccc31)C2 (stereo partly drawn)
not listed: [4] | [8] | [9] | [14]
inactive: all other assays above

CC(C)(C)N(CCO)CCO
not listed: [7] | [16] | [17] | [18] | [19]
inactive: all other assays above

CC(=O)NC(Cc1ccccc1)C(=O)O (stereo not drawn)
not listed: [7] | [16] | [17] | [18] | [19]
inactive: all other assays above

O=C(O)Cc1cc(I)c(Oc2cc(I)c(O)c(I)c2)c(I)c1
active: [9] 0.003 µM | [10] 15.2 µM [inconclusive]
inactive: [1] | [2] | [3] | [4] | [5] | [6] | [11] | [12] | [15] | Aromatase (Homo sapiens)

C[C@H](O)C(=O)Nc1c(I)c(C(=O)NC(CO)CO)c(I)c(C(=O)NC(CO)CO)c1I
not listed: [5] | [14] | [16] | [17] | [18] | [19]
inactive: all other assays above

CCC(=O)c1cccc(Cl)c1
inactive: [1] | [2] | [3] | [4] | [5] | [6] | [8] | [9] | [11] | [15] | Aromatase (Homo sapiens)

Nc1nc(F)nc2c1ncn2[C@@H]1O[C@H](CO)[C@@H](O)[C@@H]1O
active: [2] 841 nM and 1.68 µM | [3] 596 nM and 1.88 µM | [4] 1.33 µM and 2.66 µM | [8] 18.8 µM
not listed: [7] | [16] | [17] | [18] | [19]
inactive: all other assays above

C=CCn1c(=O)n([C@@H]2O[C@H](CO)[C@@H](O)[C@H]2O)c2nc(N)[nH]c(=O)c21
not listed: [4] | [7]
inactive: all other assays above

CC(C)(O)Cc1ccccc1
not listed: [4] | [16] | [17] | [18] | [19]
inactive: all other assays above

CN(C)C(=O)C(CCN1CCC(O)(c2ccc(Cl)cc2)CC1)(c1ccccc1)c1ccccc1
inactive: [1] | [12]
active: [2] 5.96 µM | [3] 10.6 µM | [4] 10.6 µM | [6] 24.8 µM | [7] 8.41 µM | [8] 8.41 µM | Aromatase (Homo sapiens) 26.6 µM

CN(C)C(=O)Nc1ccccc1
not listed: [7] | [14] | [16] | [17] | [18] | [19]
inactive: all other assays above

COC(=O)[C@H]1[C@H]2C[C@@H]3c4[nH]c5cc(OC)ccc5c4CCN3C[C@H]2C[C@@H](OC(=O)COc2ccc(OC)cc2)[C@@H]1OC
active: [2] 21.1 µM | [3] 33.5 µM | [4] 18.8 µM | [8] 23.7 µM
inactive: [1] | [6] | [7] | [11] | [12] | [13] | [14] | [15] | Aromatase (Homo sapiens)

CN(C)CCOC(c1ccc(Cl)cc1)c1ccccn1 (stereo not drawn)
not listed: [7] | [8] | Aromatase (Homo sapiens) | [16] | [17] | [18] | [19]
inactive: all other assays above

CCN1CCN(c2cc3c(cc2F)c(=O)c(C(=O)O)cn3C2CC2)CC1
not listed: [4] | [7] | [10] | [12] | [13] | [14]
inactive: all other assays above

CCCCCCC(=O)OCC
not listed: [7] | [13] | [16] | [17] | [18] | [19]
inactive: all other assays above

COc1ccc(NC(C)=O)cc1
not listed: [4] | [7] | [10] | [11] | [12] | [13] | [14]
inactive: all other assays above

COCc1ccc(COC)cc1
not listed: [7] | [16] | [17] | [18] | [19]
inactive: all other assays above

COc1cc(CCC(C)=O)ccc1O
not listed: [4] | [10] | [12] | [13] | [14] | [16] | [17]
inactive: all other assays above

CC(=O)c1ccc(C)cc1
not listed: [7] | [8] | [9] | [16] | [17] | [18] | [19]
inactive: all other assays above

CC1(C)SC(C)(C)SC(C)(C)S1
not listed: [4]
inactive: all other assays above

NC(CS)C(=O)O (stereo not drawn)
inactive: [1] | [2] | [3] | [4] | [5] | [8] | [9] | [11] | Aromatase (Homo sapiens)

CC(C)[C@H](N)C(=O)OCCOCn1cnc2c(=O)[nH]c(N)nc21
active: [2] 11.9 µM | [3] 23.7 µM | [4] 26.6 µM
not listed: [7] | [16] | [17] | [18] | [19]
inactive: all other assays above

Cc1ccc(Nc2ccc(O)c3c2C(=O)c2ccccc2C3=O)cc1
not listed: [4] | [16] | [17] | [18] | [19]
inactive: all other assays above

CO
inactive: [1] | [2] | [3] | [4] | [5] | [6] | [8] | [9] | [11] | [15] | Aromatase (Homo sapiens)

Reference: PubChem BioAssay (Tox21)
